Assay outcomes as filed in PubChem BioAssay.
Tg IFNy HTS – T. gondii growth inhibition with IFN-gamma, primary screen, cell-based; activity change, negative = inhibition, % (concentration not given with the values); Toxoplasma gondii growth in IFN-gamma-treated host cells; active compounds read low; AID 1259416, 2018; 3.8% of 69,000 active; in the data active means activity change below about -70%, passing the limit was not always enough;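 further: host cells are HeLa cells infected with Toxoplasma gondii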
Each line names hits and unclear results; the compound was inactive in the other large screens. Only a selection was taken, and hits are over-represented in it overall.

O=C(Nc1cncc(C#Cc2ccccc2)c1)N1CCCC1	none
Cc1cc(C)n(Cc2cccc(C(=O)N(C)Cc3c(C)nn(C)c3C)c2)n1	none
CCCc1nc(C)cc(-c2ccc(F)c(CO)c2)n1	none
CCOc1ccc(-c2nc(Cn3nnc(C(=O)Nc4ccccc4)c3C)c(C)o2)cc1	none
CCc1ccc(S(=O)(=O)N2CCc3nc(-c4ccc(OC)c(OC)c4)sc3C2)cc1	none
COc1cc(-c2coc3cc(OCc4ccccc4)c(OC)c(O)c3c2=O)cc(O)c1OC	Tg IFNy HTS -85.9
OC(c1ccccn1)C1CCN(Cc2ccc3[nH]ccc3c2)CC1 (stereo unspecified)	none
COc1ccc(C)cc1NC(=O)N1CCCC2(C1)Nc1cccnc1NC2=NC1CCCC1 (stereo unspecified)	none
CC(C)(C)C(=O)N1C[C@H]2COC[C@@]2(c2nnc(C3CC3)o2)C1	none
COc1ccc(CNC(=O)c2nc(Nc3ccc(F)cc3)c3ccccc3n2)c(OC)c1	none
COc1ccc(-c2cc(C)nc(C3CCNCC3)n2)cc1	none
COc1ccc(-c2nc3c(s2)CN(S(=O)(=O)c2ccc(NC(C)=O)cc2)CC3)cc1	none
CC(=O)N1C[C@@H]2CCCN(Cc3cnn(C)c3)[C@@H]2C1	none
CCOc1ccc(C2c3[nH]c4ccccc4c3CCN2C(=O)c2ccncc2)cc1 (stereo unspecified)	none
Cc1nc(SC(C)C(=O)N2CCN(c3nccs3)CC2)[nH]c(=O)c1C (stereo unspecified)	none
COC(=O)c1c(NC(=O)C(C)C)sc2c1C(C(=O)OC)CC2 (stereo unspecified)	Tg IFNy HTS -94.2
Cc1ccc(C(=O)CSc2ncnc3c(-c4ccc(Cl)cc4)nsc23)cc1	Tg IFNy HTS -85.3
COc1ccc(-c2ccccc2[C@@H]2[C@@H](C#N)N(C(=O)NC3CCCCC3)[C@H]2CO)cc1	none
